Data published in the supplement of paper PMC10849652.
Of roughly 8,800 targets only a part is listed; those with a hit were picked by preference. About 0.5% of all pairs of compound and target were hits. Unmarked numbers belong to inactive results.

Legend:
Experiment in all cases: log2 fold change, soluble protein after heating vs DMSO (PISA); higher = thermal stabilisation; K562 lysate, 10 uM; active = over 0.2 and 3.5 SD of the protein, either way, in both replicates (recomputed)
vemurafenib = compound: CCCS(=O)(=O)Nc1ccc(F)c(C(=O)c2c[nH]c3ncc(-c4ccc(Cl)cc4)cc23)c1F [vemurafenib]
Method in brief: (§1)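 Quantification was by TMTpro 16plex LC-MS/MS with equalised channel sums, applied to the supernatant after 21,000xg for 90 min. Samples were crude K562 extract at 1 mg/mL protein in PBS pH 7.4 with 1 mM MgCl2, treated with 10 μM compound for 30 min, heated for 3 min across 48°C-58°C, pooled and brought to 0.5% NP-40 at 4°C. Values are log-two fold changes in thermal stability relative to solvent controls, from duplicates.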

[1] = compound: CCCS(=O)(=O)Nc1ccc(F)c(C(=O)c2c[nH]c3ncc(Cl)cc23)c1F
Method in brief: as §1

barasertib = compound: CCN(CCCOc1ccc2c(Nc3cc(CC(=O)Nc4cccc(F)c4)[nH]n3)ncnc2c1)CCOP(=O)(O)O [barasertib]
Method in brief: as §1

[2] = compound: CC[C@@H]1C(=O)N(C)c2cnc(Nc3ccc(C(=O)NC4CCN(C)CC4)cc3OC)nc2N1C1CCCC1
Method in brief: as §1

volasertib = compound: CC[C@@H]1C(=O)N(C)c2cnc(Nc3ccc(C(=O)N[C@H]4CC[C@H](N5CCN(CC6CC6)CC5)CC4)cc3OC)nc2N1C(C)C [volasertib]
Method in brief: as §1

[3] = compound: CCn1c(C(=O)N(C2CC2)C2CC2)cc2c3c(ncn3C)c(Nc3cc(C)n(C)n3)nc21
Method in brief: as §1

[4] = compound: CCn1cc(-c2ccnc3[nH]c(-c4cccc(CN(C)C)c4)cc23)c(-c2ccc(NC(=O)N(C)C)cc2)n1
Method in brief: as §1

[5] = compound: CN1CCC(CNc2ccc3ncc(-c4cccc(OC(F)(F)F)c4)n3n2)CC1
Method in brief: as §1

saracatinib = compound: CN1CCN(CCOc2cc(OC3CCOCC3)c3c(Nc4c(Cl)ccc5c4OCO5)ncnc3c2)CC1 [saracatinib]
Method in brief: as §1

sotrastaurin = compound: CN1CCN(c2nc(C3=C(c4c[nH]c5ccccc45)C(=O)NC3=O)c3ccccc3n2)CC1 [sotrastaurin]
Method in brief: as §1

UniProt Q9BYG3, sequence (Q9BYG3 whole entry, looked up): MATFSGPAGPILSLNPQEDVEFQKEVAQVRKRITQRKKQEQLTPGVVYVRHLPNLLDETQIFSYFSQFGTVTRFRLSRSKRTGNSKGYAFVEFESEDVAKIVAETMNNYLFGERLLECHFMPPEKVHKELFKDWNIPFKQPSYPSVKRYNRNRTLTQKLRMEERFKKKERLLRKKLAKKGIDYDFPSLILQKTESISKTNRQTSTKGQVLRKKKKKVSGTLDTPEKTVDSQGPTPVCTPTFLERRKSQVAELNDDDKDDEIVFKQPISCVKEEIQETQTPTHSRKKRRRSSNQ
UniProt Q9NZJ9, sequence (Q9NZJ9 whole entry, looked up): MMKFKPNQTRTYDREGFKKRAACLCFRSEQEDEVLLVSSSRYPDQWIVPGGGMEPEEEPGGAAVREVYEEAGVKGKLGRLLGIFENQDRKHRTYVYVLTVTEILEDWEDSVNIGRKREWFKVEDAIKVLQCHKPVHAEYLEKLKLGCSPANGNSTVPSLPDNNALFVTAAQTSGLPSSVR
UniProt Q99836, sequence (Q99836 whole entry, looked up): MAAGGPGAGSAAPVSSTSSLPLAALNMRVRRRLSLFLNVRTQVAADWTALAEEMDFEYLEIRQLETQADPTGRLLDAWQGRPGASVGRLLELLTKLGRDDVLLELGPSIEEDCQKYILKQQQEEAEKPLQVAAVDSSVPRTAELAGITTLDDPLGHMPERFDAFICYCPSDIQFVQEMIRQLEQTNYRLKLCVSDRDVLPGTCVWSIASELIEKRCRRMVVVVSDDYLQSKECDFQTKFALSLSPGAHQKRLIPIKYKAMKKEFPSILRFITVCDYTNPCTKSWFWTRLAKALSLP
UniProt O00483, sequence (O00483 whole entry, looked up): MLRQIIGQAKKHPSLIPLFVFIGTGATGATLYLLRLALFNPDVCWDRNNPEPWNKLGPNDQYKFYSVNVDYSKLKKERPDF
UniProt O94916, sequence (O94916 whole entry, looked up): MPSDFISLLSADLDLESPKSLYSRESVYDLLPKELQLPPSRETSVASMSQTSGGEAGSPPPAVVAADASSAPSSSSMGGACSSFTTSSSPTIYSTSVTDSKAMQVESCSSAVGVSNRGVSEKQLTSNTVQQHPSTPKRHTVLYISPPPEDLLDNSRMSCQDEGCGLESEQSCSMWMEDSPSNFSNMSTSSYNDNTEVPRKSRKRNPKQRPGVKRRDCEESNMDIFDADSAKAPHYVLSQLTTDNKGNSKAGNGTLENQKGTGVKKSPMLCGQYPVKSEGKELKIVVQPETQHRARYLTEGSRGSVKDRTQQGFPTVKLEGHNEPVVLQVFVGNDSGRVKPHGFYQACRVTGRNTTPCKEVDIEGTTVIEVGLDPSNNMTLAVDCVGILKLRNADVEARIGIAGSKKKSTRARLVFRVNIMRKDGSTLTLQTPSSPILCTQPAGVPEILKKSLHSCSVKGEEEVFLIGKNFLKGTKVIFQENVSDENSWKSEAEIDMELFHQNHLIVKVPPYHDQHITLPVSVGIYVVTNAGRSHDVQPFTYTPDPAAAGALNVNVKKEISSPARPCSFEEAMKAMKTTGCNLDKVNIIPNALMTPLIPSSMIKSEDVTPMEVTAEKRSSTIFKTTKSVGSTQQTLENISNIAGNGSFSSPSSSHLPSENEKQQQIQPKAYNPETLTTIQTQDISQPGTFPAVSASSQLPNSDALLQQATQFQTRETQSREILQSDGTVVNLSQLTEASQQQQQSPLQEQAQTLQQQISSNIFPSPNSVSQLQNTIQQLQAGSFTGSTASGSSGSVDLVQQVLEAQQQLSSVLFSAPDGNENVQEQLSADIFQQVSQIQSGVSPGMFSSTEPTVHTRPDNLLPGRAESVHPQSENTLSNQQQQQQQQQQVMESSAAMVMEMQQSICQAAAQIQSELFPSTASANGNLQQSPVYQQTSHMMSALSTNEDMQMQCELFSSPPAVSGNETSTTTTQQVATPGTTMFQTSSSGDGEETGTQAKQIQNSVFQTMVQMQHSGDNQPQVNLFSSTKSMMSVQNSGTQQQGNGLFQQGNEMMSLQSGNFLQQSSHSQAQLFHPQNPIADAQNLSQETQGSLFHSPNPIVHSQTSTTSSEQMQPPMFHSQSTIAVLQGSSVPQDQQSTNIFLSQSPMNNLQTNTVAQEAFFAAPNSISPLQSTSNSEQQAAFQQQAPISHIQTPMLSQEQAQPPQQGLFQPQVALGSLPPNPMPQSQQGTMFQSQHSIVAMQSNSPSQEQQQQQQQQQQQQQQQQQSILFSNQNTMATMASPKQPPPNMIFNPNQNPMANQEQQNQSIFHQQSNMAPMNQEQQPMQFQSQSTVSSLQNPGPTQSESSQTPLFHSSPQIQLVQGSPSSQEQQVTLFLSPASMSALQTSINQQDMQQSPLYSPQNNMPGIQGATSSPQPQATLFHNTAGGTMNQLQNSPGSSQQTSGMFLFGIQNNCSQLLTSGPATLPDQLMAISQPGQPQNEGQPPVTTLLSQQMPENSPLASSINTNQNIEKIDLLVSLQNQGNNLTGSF
UniProt Q9BV86, sequence (Q9BV86 whole entry, looked up): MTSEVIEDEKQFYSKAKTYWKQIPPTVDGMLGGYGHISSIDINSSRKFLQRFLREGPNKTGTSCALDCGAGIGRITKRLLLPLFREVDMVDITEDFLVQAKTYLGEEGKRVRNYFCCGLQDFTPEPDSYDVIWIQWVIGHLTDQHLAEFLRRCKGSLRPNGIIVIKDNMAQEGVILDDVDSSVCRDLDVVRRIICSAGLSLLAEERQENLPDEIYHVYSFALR
UniProt Q9NZT2, sequence (Q9NZT2 whole entry, looked up): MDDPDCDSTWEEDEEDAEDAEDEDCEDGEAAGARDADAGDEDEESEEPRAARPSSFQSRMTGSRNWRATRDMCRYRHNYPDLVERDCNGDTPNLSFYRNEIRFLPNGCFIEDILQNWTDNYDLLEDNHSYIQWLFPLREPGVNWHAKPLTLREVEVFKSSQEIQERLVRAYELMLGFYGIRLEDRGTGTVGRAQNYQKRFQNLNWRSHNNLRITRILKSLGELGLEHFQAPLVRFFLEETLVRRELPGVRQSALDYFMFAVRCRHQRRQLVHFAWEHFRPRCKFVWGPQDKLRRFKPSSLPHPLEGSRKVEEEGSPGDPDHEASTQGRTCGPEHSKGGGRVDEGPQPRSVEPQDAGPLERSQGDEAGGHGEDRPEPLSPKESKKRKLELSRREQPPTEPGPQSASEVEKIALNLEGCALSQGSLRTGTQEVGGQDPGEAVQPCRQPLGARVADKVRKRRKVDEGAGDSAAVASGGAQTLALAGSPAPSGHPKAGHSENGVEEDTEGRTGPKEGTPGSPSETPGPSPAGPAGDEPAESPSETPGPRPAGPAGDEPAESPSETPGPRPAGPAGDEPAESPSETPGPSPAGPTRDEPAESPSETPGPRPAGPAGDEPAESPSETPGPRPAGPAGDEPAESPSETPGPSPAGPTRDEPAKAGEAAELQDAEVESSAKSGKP
UniProt P15559, sequence (P15559 whole entry, looked up): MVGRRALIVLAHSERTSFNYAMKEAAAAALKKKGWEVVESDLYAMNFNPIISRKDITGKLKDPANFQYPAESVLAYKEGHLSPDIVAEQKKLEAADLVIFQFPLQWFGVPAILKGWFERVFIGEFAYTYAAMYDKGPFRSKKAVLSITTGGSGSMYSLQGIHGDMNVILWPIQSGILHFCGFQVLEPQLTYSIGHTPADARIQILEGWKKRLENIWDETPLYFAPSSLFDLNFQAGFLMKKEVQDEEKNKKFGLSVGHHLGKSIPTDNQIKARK
UniProt Q13423, sequence (Q13423 whole entry, looked up): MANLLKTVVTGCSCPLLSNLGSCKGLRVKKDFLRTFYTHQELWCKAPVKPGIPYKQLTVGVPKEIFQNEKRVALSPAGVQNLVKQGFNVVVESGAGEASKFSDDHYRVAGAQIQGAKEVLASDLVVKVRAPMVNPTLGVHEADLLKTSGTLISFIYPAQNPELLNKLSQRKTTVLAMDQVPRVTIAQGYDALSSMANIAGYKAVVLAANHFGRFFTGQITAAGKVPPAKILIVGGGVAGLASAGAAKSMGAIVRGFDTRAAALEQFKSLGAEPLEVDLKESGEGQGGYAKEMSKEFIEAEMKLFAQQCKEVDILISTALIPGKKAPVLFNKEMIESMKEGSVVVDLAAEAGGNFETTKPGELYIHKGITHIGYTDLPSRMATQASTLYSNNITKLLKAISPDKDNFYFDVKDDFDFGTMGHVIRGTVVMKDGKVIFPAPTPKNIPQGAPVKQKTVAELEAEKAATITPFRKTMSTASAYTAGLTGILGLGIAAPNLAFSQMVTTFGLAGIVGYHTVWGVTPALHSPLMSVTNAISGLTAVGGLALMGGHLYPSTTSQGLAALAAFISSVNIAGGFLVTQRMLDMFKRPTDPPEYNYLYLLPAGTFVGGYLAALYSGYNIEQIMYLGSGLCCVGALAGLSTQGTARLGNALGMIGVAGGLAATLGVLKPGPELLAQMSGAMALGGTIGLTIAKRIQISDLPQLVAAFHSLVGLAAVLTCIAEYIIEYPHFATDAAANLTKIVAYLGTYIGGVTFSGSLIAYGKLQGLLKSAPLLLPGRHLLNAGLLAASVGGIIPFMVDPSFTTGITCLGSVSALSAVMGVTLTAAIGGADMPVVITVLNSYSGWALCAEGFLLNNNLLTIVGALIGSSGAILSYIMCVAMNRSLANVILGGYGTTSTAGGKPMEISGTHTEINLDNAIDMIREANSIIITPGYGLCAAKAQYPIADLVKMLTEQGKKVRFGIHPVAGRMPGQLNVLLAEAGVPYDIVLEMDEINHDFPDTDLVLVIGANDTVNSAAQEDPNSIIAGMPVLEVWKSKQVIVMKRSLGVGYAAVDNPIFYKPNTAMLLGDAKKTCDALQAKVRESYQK
UniProt Q9BRA0, sequence (Q9BRA0 whole entry, looked up): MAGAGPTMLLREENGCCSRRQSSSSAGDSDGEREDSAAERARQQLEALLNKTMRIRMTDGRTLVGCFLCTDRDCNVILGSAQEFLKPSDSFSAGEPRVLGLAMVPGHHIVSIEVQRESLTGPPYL

Target | log2 fold change (vemurafenib) | log2 fold change [1] | log2 fold change (barasertib) | log2 fold change [2] | log2 fold change (volasertib) | log2 fold change [3] | log2 fold change [4] | log2 fold change [5] | log2 fold change (saracatinib) | log2 fold change (sotrastaurin)
MYD88 isoform 6 (UniProt Q99836) | -0.031 | 0.01 | -0.002 | -0.042 | -0.075 | 0.022 | -0.009 | -0.013 | 0.009 | 0.05
MRPL51 (UniProt Q4U2R6) | 0.032 | 0.028 | 0 | -0.044 | 0.022 | 0.038 | -0.309 | 0.16 | 0.02 | 0.008
NBEAL2 (UniProt Q6ZNJ1) | -0.047 | 0.021 | 0.045 | -0.053 | -0.128 | 0.01 | 0.013 | -0.037 | 0.013 | 0
NUDT4 isoform 2 (UniProt Q9NZJ9) | 0.009 | 0.021 | -0.05 | 0.013 | 0.005 | -0.018 | -0.068 | 0.058 | 0.076 | 0
NAA38 isoform 2 (UniProt Q9BRA0) | 0.049 | 0.014 | 0.09 | -0.012 | 0.025 | 0.04 | -0.461 (active) | 0.201 | 0.042 | -0.079
PARG (UniProt Q86W56) | 0.028 | 0.033 | 0.008 | -0.027 | -0.018 | -0.015 | 0.065 | -0.032 | 0.006 | 0.02
NARS2 (UniProt Q96I59) | 0.022 | 0.028 | 0 | -0.025 | -0.067 | 0.041 | -0.091 | 0.027 | 0.001 | -0.024
OSGEP (UniProt Q9NPF4) | 0.003 | 0.026 | 0.031 | -0.059 | -0.037 | -0.03 | -0.065 | 0.026 | -0.006 | -0.008
NFKBIB (UniProt Q15653) | -0.058 | 0.041 | -0.059 | 0.099 | 0.068 | -0.054 | -0.535 (active) | 0.096 | -0.013 | -0.002
NNT (UniProt Q13423) | 0.012 | -0.015 | 0.013 | 0.022 | 0.031 | -0.004 | 0.041 | -0.004 | -0.025 | -0.024
NQO1 (UniProt P15559) | -0.014 | 0.026 | 0.163 | -0.097 | -0.082 | -0.023 | -0.067 | -0.035 | 0.155 | 0.034
OTUD7B (UniProt Q6GQQ9) | 0.033 | 0.011 | 0.116 | -0.029 | -0.049 | 0.018 | 0.017 | -0.042 | 0.015 | -0.011
OSBPL6 isoform 5 (UniProt Q9BZF3) | -0.026 | -0.021 | -0.015 | -0.052 | -0.072 | 0.015 | -0.004 | 0.084 | -0.009 | -0.035
NUP133 (UniProt Q8WUM0) | 0.009 | 0.014 | 0.01 | -0.028 | -0.081 | 0.05 | -0.047 | 0.04 | 0.014 | 0.038
NDUFA4 (UniProt O00483) | -0.009 | 0.245 | 0.058 | 0.011 | 0.122 | 0.085 | 0.067 | -0.134 | 0.018 | -0.063
NCOR1 (UniProt O75376) | -0.005 | -0.01 | 0.018 | 0.043 | 0.002 | -0.014 | -0.002 | -0.033 | 0.006 | 0.006
NTMT1 (UniProt Q9BV86) | 0.023 | 0.026 | 0.026 | -0.029 | -0.024 | 0.015 | 0.055 | -0.101 | 0.008 | 0.056
NAA30 (UniProt Q147X3) | 0.001 | 0.009 | 0.037 | 0.043 | 0.012 | -0.058 | -0.022 | 0.043 | -0.003 | 0.045
NIFK (UniProt Q9BYG3) | 0.015 | 0.036 | 0.033 | 0.006 | -0.027 | 0.009 | 0.093 | -0.045 | 0.005 | -0.018
NOSTRIN (UniProt Q8IVI9) | 0.091 | 0.024 | 0.085 | -0.178 | -0.029 | -0.026 | 0.025 | -0.094 | -0.001 | -0.054
OTC (UniProt P00480) | 0.072 | -0.063 | 0.063 | -0.246 | 0.018 | -0.035 | -1.43 | 0.371 | 0.012 | 0.282
N4BP2 (UniProt Q86UW6) | -0.001 | 0.052 | -0.018 | 0.029 | -0.014 | 0 | -0.336 (active) | 0.029 | 0.018 | 0.05
NUP98 (UniProt P52948) | 0.001 | 0.035 | 0.02 | -0.005 | -0.071 | 0.031 | -0.062 | 0.019 | 0.073 | -0.005
MT-CYB (UniProt P00156) | 0.004 | -0.03 | -0.054 | 0 | 0.056 | -0.097 | -0.993 (active) | 0.521 (active) | 0.047 | 0.027
OGFR (UniProt Q9NZT2) | -0.033 | 0.025 | 0.003 | -0.012 | -0.067 | 0.004 | 0.12 | -0.039 | 0.022 | 0.053
OAT (UniProt P04181) | 0.066 | 0.003 | -0.012 | -0.019 | -0.014 | -0.006 | -0.119 | 0.014 | -0.004 | -0.024
MTA3 (UniProt Q9BTC8) | 0.019 | 0.002 | 0.017 | 0.023 | -0.022 | -0.055 | -0.017 | -0.097 | 0.036 | -0.006
NFAT5 isoform 5 (UniProt O94916) | 0.019 | -0.007 | -0.041 | 0.043 | -0.016 | 0.042 | -0.003 | 0.044 | 0.038 | 0.044
OCRL (UniProt Q01968) | 0.168 | 0.014 | 0.04 | 0.018 | -0.057 | -0.032 | -0.074 | 0.049 | 0.027 | 0.019
NCK1 (UniProt P16333) | 0.049 | 0.003 | -0.008 | 0.068 | -0.011 | -0.025 | 0.067 | -0.05 | 0.015 | 0.014
